# Records with an inconclusive call do not appear. A structure can be active in one record and inactive in another. Activity calls are given as the source filed them. How the source made its calls, unless noted: active means hit-call score of the fitted dose curve at least 0.9, where 1 is the maximum; inactive means score below 0.9.
# Tests used:
# [1] = read-out: Monokine induced gamma interferon (MIG), CXCL9 (gene 4283); test: BSK_3C_MIG: BioMAP Diversity Plus: 3C Assay for Monokine induced gamma interferon (MIG) Biomarker Activity (AID 2283021); settings: primary human endothelial cells (HUVEC); actives raise or lower the signal;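 on AC50: MIG protein level measured by immunoassay in the treated endothelial cultures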
# In short: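 ELISA measurement of MIG in human umbilical vein endothelial cells 24 h after treatment. Cytotoxicity tracked by SRB staining in parallel cultures; gain or loss of signal fitted relative to DMSO.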
# [2] = BSK_3C_SRB: Viability Assessment in the BioMAP Diversity Plus: 3C Assay (AID 2283023); settings: primary human endothelial cells (HUVEC);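 further: fitted both ways against DMSO so a hit may be signal rise or drop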
# In short: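 Overt cytotoxicity is gauged in parallel confluent HUVEC cultures by SRB total-protein staining at the time of biomarker measurement, 24 h after dosing. Gain or loss of signal is fitted versus DMSO.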
# [3] = BSK_3C_Vis: BioMAP Diversity Plus: 3C Assay for Morphology Visualization (AID 2283025); settings: primary human endothelial cells (HUVEC);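 further: fitted both ways so gain or loss versus DMSO counts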;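 on AC50: light microscopy image of cell morphology used as background control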
# In short: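 Light-microscopy visualization of HUVEC cultures at 24 h post-treatment, with DMSO as baseline for bidirectional fitting.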
# [4] = read-out: Pselectin, SELP (gene 6403); test: BSK_4H_Pselectin: BioMAP Diversity Plus: 4H Assay for Pselectin Biomarker Activity (AID 2283026); settings: primary human endothelial cells (HUVEC); actives raise or lower the signal
# In short: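 ELISA of surface P-selectin on HUVEC, 24 h after dosing, with parallel SRB staining (0.1% after 10% TCA fixation, 560 nm) for overt cytotoxicity. Activity fitted in both directions relative to DMSO.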
# [5] = BSK_4H_SRB: Viability Assessment in the BioMAP Diversity Plus: 4H Assay (AID 2283027); settings: primary human endothelial cells (HUVEC);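 further: cells exposed to compound for 24 h before staining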;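 on AC50: curves fitted both ways versus DMSO so AC50 may be loss or gain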
# In short: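 HUVEC, 24 h post-dose; 10% TCA fix, 0.1% SRB stain, A560 nm. Total protein = overt cytotoxicity, parallel to biomarker read. Bidirectional fit vs DMSO baseline.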
# [6] = BSK_BE3C_SRB: Viability Assessment in the BioMAP Diversity Plus: BE3C Assay (AID 2283028); settings: primary human bronchial epithelial cells;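 on AC50: fitted both ways so AC50 may mark signal gain or loss versus DMSO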
# In short: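 SRB total-protein staining (0.1%, after TCA fixation) of chemically dosed human bronchial epithelial primary cells at 24 h; DMSO serves as the negative control for bidirectional curve fitting.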
# [7] = read-out: Thrombomodulin, THBD (gene 7056); test: BSK_3C_Thrombomodulin: BioMAP Diversity Plus: 3C Assay for Thrombomodulin Biomarker Activity (AID 2283029); settings: primary human endothelial cells (HUVEC); actives raise or lower the signal
# In short: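 ELISA measurement of thrombomodulin on HUVEC surface 24 h after chemical dosing; activity fitted in both directions relative to DMSO vehicle.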
# [8] = read-out: Urokinase-type plasminogen activator receptor (uPAR), PLAUR (gene 5329); test: BSK_4H_uPAR: BioMAP Diversity Plus: 4H Assay for Urokinase-type plasminogen activator receptor (uPAR) Biomarker Activity (AID 2283030); settings: primary human endothelial cells (HUVEC); actives raise or lower the signal
# In short: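 Endpoint derived via bidirectional curve fitting against DMSO baseline; readout was ELISA detection of uPAR on umbilical vein endothelial cells at 24 h post-treatment, with SRB-stained parallel cultures assessing cytotoxicity.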
# [9] = read-out: Vascular endothelial growth factor receptor 2 (Homo sapiens) (UniProt P35968); test: BSK_4H_VEGFRII: BioMAP Diversity Plus: 4H Assay for Vascular endothelial growth factor receptor 2 (VEGFR2) Biomarker Activity (AID 2283031); settings: primary human endothelial cells (HUVEC); actives raise or lower the signal
# In short: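 In this multiplexed HUVEC system, biomarker ELISA was performed after 24 h chemical exposure. Parallel SRB staining (TCA fixation, 560 nm) tracked cytotoxicity; DMSO served as baseline.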
# [10] = read-out: Human Leukocyte Antigen - DR isotype (HLADR), HLA-DRA (gene 3122); test: BSK_BE3C_HLADR: BioMAP Diversity Plus: BE3C Assay for Human Leukocyte Antigen - DR isotype (HLADR) Biomarker Activity (AID 2283032); settings: primary human bronchial epithelial cells; actives raise or lower the signal
# In short: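 Cell-surface HLA-DR ELISA readout at 24 h after dosing in the BE3C primary human lung bronchial epithelial system; gain or loss of signal against DMSO, with parallel sulforhodamine B staining of total protein for overt cytotoxicity.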
# [11] = read-out: Vascular cell adhesion molecule 1 (VCAM1), VCAM1 (gene 7412); test: BSK_4H_VCAM1: BioMAP Diversity Plus: 4H Assay for Vascular cell adhesion molecule 1 (VCAM1) Biomarker Activity (AID 2283033); settings: primary human endothelial cells (HUVEC); actives raise or lower the signal;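 on outcome: cell-surface VCAM-1 protein measured by ELISA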
# In short: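 VCAM-1 ELISA read 24 h after chemical dosing of HUVEC in the BioMAP 4H system, with gain or loss of signal fitted relative to DMSO. Parallel SRB staining (560 nm) checked overt cytotoxicity.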
# [12] = read-out: Interferon-gamma inducible Protein 10 (IP10), CXCL10 (gene 3627); test: BSK_BE3C_IP10: BioMAP Diversity Plus: BE3C Assay for Interferon-gamma inducible Protein 10 (IP10) Biomarker Activity (AID 2283034); settings: primary human bronchial epithelial cells; actives raise or lower the signal
# In short: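 IP-10 quantified by ELISA in human primary bronchial epithelial cell cultures at 24 hours post-dosing. Gain or loss of signal fitted relative to DMSO; parallel SRB staining assessed overt cytotoxicity.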
# [13] = read-out: Monokine induced gamma interferon (MIG), CXCL9 (gene 4283); test: BSK_BE3C_MIG: BioMAP Diversity Plus: BE3C Assay for Monokine induced gamma interferon (MIG) Biomarker Activity (AID 2283035); settings: primary human bronchial epithelial cells; actives raise or lower the signal;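 on outcome: MIG protein measured by ELISA in BE3C cultures after 24 h of dosing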
# In short: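 Dose cells (human primary bronchial epithelial), incubate 24 h, quantify MIG by ELISA, then fit concentration–response in both directions relative to DMSO control.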
# [14] = read-out: Transforming growth factor beta 1 (TGFb1), TGFB1 (gene 7040); test: BSK_BE3C_TGFb1: BioMAP Diversity Plus: BE3C Assay for Transforming growth factor beta 1 (TGFb1) Biomarker Activity (AID 2283036;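 on outcome: TGF-b1 protein level measured by ELISA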); settings: primary human bronchial epithelial cells; actives raise or lower the signal
# In short: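 ELISA readout of TGF-b1 from human lung bronchial epithelial primary cells, taken 24 h post-treatment. Gain or loss of signal fitted relative to DMSO baseline, with parallel SRB staining for overt cytotoxicity.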
# [15] = read-out: Plasminogen activator inhibitor-1 (PAI1), SERPINE1 (gene 5054); test: BSK_BE3C_PAI1: BioMAP Diversity Plus: BE3C Assay for Plasminogen activator inhibitor-1 (PAI1) Biomarker Activity (AID 2283037); settings: primary human bronchial epithelial cells; actives raise or lower the signal
# In short: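 PAI-1 was measured by ELISA in human primary bronchial epithelial cultures 24 h after chemical dosing, with cytotoxicity checked by SRB total-protein staining in parallel cultures. Activity was fitted in both directions relative to DMSO.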
# [16] = read-out: urokinase plasminogen activator (uPA), PLAU (gene 5328); test: BSK_BE3C_uPA: BioMAP Diversity Plus: BE3C Assay for urokinase plasminogen activator (uPA) Biomarker Activity (AID 2283038); settings: primary human bronchial epithelial cells; actives raise or lower the signal;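 on outcome: uPA protein level quantified by ELISA in cell cultures; uPA read one day after compound addition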
# In short: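 Using confluent primary human lung bronchial epithelial cultures, we dosed chemicals, waited 24 h, then ran a uPA ELISA, fitting bidirectionally against DMSO.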
# [17] = read-out: Urokinase-type plasminogen activator receptor (uPAR), PLAUR (gene 5329); test: BSK_BE3C_uPAR: BioMAP Diversity Plus: BE3C Assay for Urokinase-type plasminogen activator receptor (uPAR) Biomarker Activity (AID 2283039); settings: primary human bronchial epithelial cells; actives raise or lower the signal;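 on outcome: cells exposed to compound for one day before measurement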
# In short: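 uPAR levels were measured by ELISA after 24 h compound treatment of primary human bronchial epithelial cells, fitted in both directions relative to DMSO. Parallel SRB staining served as the cytotoxicity read-out.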
# [18] = read-out: Interleukin-6 (IL6), IL6 (gene 3569); test: BSK_CASM3C_IL6: BioMAP Diversity Plus: CASM3C Assay for Interleukin-6 (IL6) Biomarker Activity for (AID 2283040); settings: primary human coronary artery smooth muscle cells; actives raise or lower the signal
# [19] = target: human Vitamin D Receptor (VDR), VDR (gene 7421) (UniProt P11473); test: ATG_VDR_TRANS: Attagene TRANS-FACTORIAL HepG2 Assay for human Vitamin D Receptor (VDR) (AID 2283022; active means hit-call score of the fitted dose curve at least 0.9, where 1 is the maximum)
# In short: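 Multiplexed TRANS reporter in HepG2; 24 h treatment; reporter mRNA by RT-PCR plus capillary electrophoresis; upregulation scored relative to DMSO.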
# [20] = read-out: Matrix Metallopeptidase 1 (MMP1), MMP1 (gene 4312); test: BSK_BE3C_MMP1: BioMAP Diversity Plus: BE3C Assay for Matrix Metallopeptidase 1 (MMP1) Biomarker Activity (AID 2283024); settings: primary human bronchial epithelial cells; actives raise or lower the signal
# In short: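 ELISA measurement of MMP-1 after 24 h compound exposure of primary human bronchial epithelial cells. Changes in either direction fitted relative to DMSO; parallel SRB staining checked overt cytotoxicity.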
# Chain of human Vitamin D Receptor (VDR), VDR (gene 7421) (P11473 whole entry, looked up): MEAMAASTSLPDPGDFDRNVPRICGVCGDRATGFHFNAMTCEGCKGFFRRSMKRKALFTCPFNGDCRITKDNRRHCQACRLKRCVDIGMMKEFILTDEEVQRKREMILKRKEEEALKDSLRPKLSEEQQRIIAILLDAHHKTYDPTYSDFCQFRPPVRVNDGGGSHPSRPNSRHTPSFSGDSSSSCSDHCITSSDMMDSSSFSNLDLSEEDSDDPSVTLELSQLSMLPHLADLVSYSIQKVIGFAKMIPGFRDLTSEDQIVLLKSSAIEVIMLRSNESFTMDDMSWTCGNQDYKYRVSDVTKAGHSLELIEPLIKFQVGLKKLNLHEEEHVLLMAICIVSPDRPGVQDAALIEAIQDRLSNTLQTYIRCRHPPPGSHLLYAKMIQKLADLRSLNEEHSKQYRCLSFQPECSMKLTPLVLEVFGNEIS
smiles,measurement,setting,value
c1ccc2c(c1)c1cccc3ccc4cccc2c4c31,outcome,[1],inactive
same,outcome,[2],inactive
same,outcome,[3],inactive
same,outcome,[4],inactive
same,outcome,[5],inactive
same,outcome,[6],inactive
same,outcome,[7],inactive
same,outcome,[8],inactive
same,outcome,[9],inactive
same,outcome,[10],inactive
same,outcome,[11],inactive
same,outcome,[12],inactive
same,outcome,[13],inactive
same,outcome,[14],inactive
same,outcome,[15],inactive
same,outcome,[16],inactive
same,outcome,[17],inactive
same,outcome,[18],inactive
O=C(O)C[C@H](O)C[C@H](O)/C=C/c1c(C2CC2)nc2ccccc2c1-c1ccc(F)cc1,outcome,[1],inactive
same,outcome,[19],inactive
same,AC50,[2],0.0713 µM (active)
same,AC50,[3],3.47 µM (active)
same,AC50,[4],0.152 µM (active)
same,AC50,[5],0.847 µM (active)
same,outcome,[6],inactive
same,outcome,[8],inactive
same,outcome,[9],inactive
same,AC50,[10],0.028 µM (active)
same,outcome,[11],inactive
same,outcome,[12],inactive
same,outcome,[13],inactive
same,outcome,[14],inactive
same,outcome,[15],inactive
same,AC50,[16],1.7 µM (active)
same,outcome,[17],inactive
same,AC50,[18],0.0041 µM (active)
O=C1OC2(c3cc(Br)c(O)c(Br)c3Oc3c2cc(Br)c(O)c3Br)c2c(Cl)c(Cl)c(Cl)c(Cl)c21,AC50,[1],16.3 µM (active)
same,outcome,[19],inactive
same,AC50,[2],3.57 µM (active)
same,AC50,[3],8.63 µM (active)
same,AC50,[4],2.19 µM (active)
same,AC50,[5],3.51 µM (active)
same,AC50,[6],0.608 µM (active)
same,AC50,[8],1.34 µM (active)
same,AC50,[10],0.56 µM (active)
same,AC50,[11],4.23 µM (active)
same,AC50,[12],0.818 µM (active)
same,AC50,[13],2.49 µM (active)
same,AC50,[14],0.587 µM (active)
same,AC50,[15],0.563 µM (active)
same,AC50,[16],0.736 µM (active)
same,AC50,[17],0.84 µM (active)
same,outcome,[18],inactive
O=C(O)c1ccc([N+](=O)[O-])cc1,outcome,[1],inactive
same,outcome,[2],inactive
same,outcome,[3],inactive
same,outcome,[4],inactive
same,outcome,[5],inactive
same,outcome,[6],inactive
same,outcome,[7],inactive
same,outcome,[8],inactive
same,outcome,[9],inactive
same,outcome,[10],inactive
same,outcome,[11],inactive
same,outcome,[12],inactive
same,outcome,[13],inactive
same,outcome,[14],inactive
same,outcome,[15],inactive
same,outcome,[16],inactive
same,outcome,[17],inactive
same,outcome,[18],inactive
CC[Si](OC(C)=O)(OC(C)=O)OC(C)=O,outcome,[1],inactive
same,outcome,[19],inactive
same,outcome,[2],inactive
same,outcome,[20],inactive
same,outcome,[4],inactive
same,outcome,[5],inactive
same,outcome,[6],inactive
same,outcome,[8],inactive
same,outcome,[9],inactive
same,outcome,[10],inactive
same,AC50,[11],0.195 µM (active)
same,outcome,[11],inactive
same,outcome,[12],inactive
same,outcome,[13],inactive
same,outcome,[15],inactive
same,outcome,[16],inactive
same,outcome,[17],inactive
same,outcome,[18],inactive
Cc1ccc(O)c(C(C)(C)C)c1,outcome,[1],inactive
same,AC50,[2],25 µM (active)
same,AC50,[3],13.4 µM (active)
same,AC50,[4],34.3 µM (active)
same,AC50,[5],33.5 µM (active)
same,AC50,[6],31.9 µM (active)
same,AC50,[8],28.2 µM (active)
same,outcome,[9],inactive
same,AC50,[10],30.5 µM (active)
same,AC50,[11],30.5 µM (active)
same,AC50,[12],36.8 µM (active)
same,AC50,[13],35 µM (active)
same,outcome,[14],inactive
same,outcome,[15],inactive
same,AC50,[16],31.6 µM (active)
same,AC50,[17],20 µM (active)
same,AC50,[18],10.6 µM (active)
O=C1CCCCCCCCCCCCCCO1,outcome,[1],inactive
same,outcome,[19],inactive
same,AC50,[2],27.1 µM (active)
same,AC50,[3],14.4 µM (active)
same,AC50,[4],27.6 µM (active)
same,AC50,[5],27.4 µM (active)
same,AC50,[6],9.72 µM (active)
same,AC50,[8],23.7 µM (active)
same,outcome,[9],inactive
same,AC50,[10],20 µM (active)
same,AC50,[11],27.4 µM (active)
same,AC50,[12],12.6 µM (active)
same,outcome,[13],inactive
same,AC50,[14],14.6 µM (active)
same,AC50,[15],20 µM (active)
same,AC50,[16],32.7 µM (active)
same,AC50,[17],20 µM (active)
same,AC50,[18],31.6 µM (active)
